# FUS yeast rescue = qHTS for Suppressors of FUS Proteinopathy: Primary screen using FUS-linked yeast assay; Potency, µM (highest dose often 76.6 µM), usual class: activators; S. cerevisiae FUS-expressing, growth rescue, OD600, 24 h; 390,000 tested, 0.24% active; AID 1347120, 2019;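 further: plate controls were DMSO vehicle for no effect and reference control for full effect; nearly all actives have a fitted effect of over 55% in size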
#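 Read-out: OD at 600 nm after 24hr at 30C, reporting rescue of FUS-induced yeast toxicity. Cells at OD 0.005 in galactose (2%) minimal medium; compounds tested in a dilution series; CP55940 titration from 92uM final as control.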
# TDP-43 yeast inh = qHTS of TDP-43 Inhibitors | TDP-43 expressing yeast growth rescue, BacTiter-Glo, 24 h | Potency, µM (doses to about 46.1 µM), for inactives: top-dose growth rescue (activation), hits mostly activators | AID 652104, 2013 | 410,000 tested, 1.8% active; further: % of control where 0% means no effect; nearly all actives have a fitted effect of over 50% in size
#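 Luminescence from BacTiter-Glo reports growth of TDP-43-expressing yeast after 24 hr at 30 deg C with compound. Cells were raffinose-pregrown to mid-log, then seeded in galactose medium at OD600=0.02.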
# Abeta rescue = qHTS for compounds that reverse cellular toxicity of Amyloid beta (A-beta) peptide in yeast: Primary Screen. yeast expressing A-beta42, growth rescue, OD600, 48 h; response scale: 0% DMSO, 100% iron-clioquinol control. Potency, µM (highest dose often 46.1 µM), most hits filed as activators. 410,000 tested, 0.063% active. AID 1347071, 2019; further: nearly all actives have a fitted effect of over 55% in size
#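 Yeast A-beta toxicity model in growth medium with pinned compounds, 48 h at 30 C; growth read as absorbance at 600 nm. Normalized to FeCl3/clioquinol equimolar mix (positive) and DMSO (negative).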
# aSyn rescue = qHTS of alpha-syn Inhibitors | Yeast expressing alpha-synuclein, growth rescue, BacTiter-Glo, 24 h | Potency, µM (series often up to 46.1 µM), inactives show at the highest dose growth rescue (activation), actives largely listed as activators | 370,000 tested, 0.14% active | AID 652106, 2013; further: % of control where 0% means no effect; nearly all actives have a fitted effect of over 65% in size
#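 Galactose-induced alpha-syn yeast (OD600=0.02, raffinose-pregrown) + pinned cpd, 24 hr, 30 deg C; growth by BacTiter-Glo luminescence. Growth restoration scores as activation.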
# BCR signal inh = qHTS Assay to Find Inhibitors of Chronic Active B-Cell Receptor Signaling. ABC-DLBCL IkBa-CBG/CBR reporter, luminescence ratio, 4 h. Potency, µM (series often up to 46.1 µM), for inactives: top-dose activity change, negative = inhibition, usual class: inhibitors. 340,000 tested, 0.05% active. AID 493014, 2011; active means well fitted inhibition curve with a large enough effect in the signal ratio, with a control signal flat, not every such curve was filed as active; inconclusive means small, poorly fitted or top-dose-only effect, or effect the other way, or a change in a side signal; the % refers to the signal ratio;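 further: plate controls were basal doxycycline-induced cells for no effect and cells given 10 µM MG132 for full effect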
#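 Concentration-response series (up to 46 uM) were applied to TMD8 dual-reporter cells for 4 h at 37C with doxycycline. Green/red ratio, after filter-overlap correction, defined %Activity; red signal alone was normalised to basal cells and zero luminescence.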
# uPA surface inh = qHTS for Inhibitors of Cell Surface uPA Generation | cell surface uPA generation assay, qHTS | Potency, µM (titrated, usually from 38.3 µM), inactives show at the top dose activity change, negative = inhibition, actives largely listed as inhibitors | 330,000 tested, 0.31% active | AID 540303, 2011; active means well fitted inhibition curve with a large enough effect; inconclusive means small, poorly fitted or top-dose-only effect; inactive means no such curve, though single readings can be large or run the other way; tested in mouse RAW 264.7 cells; further: on the % scale 0 is the no-effect control and ±100 the full control effect; nearly all actives have a fitted effect of over 55% in size
# An asterisk follows results filed as active; i = inactive; ? = inconclusive; . = not tested or not shown; [ ] = dose if it differs, or a comment. In the library only some 2.3% were active in any assay of this set; here they are far more common. Unless noted, the call rests on the fitted dose curve; in most records, active means well fitted curve in the direction sought with a large enough effect; inconclusive means small, poorly fitted or top-dose-only effect, or another doubt; inactive means no such curve, though single readings can be large; an effect the other way counts as inactive or inconclusive. Potency means the concentration at half of the fitted maximal effect.
SMILES,FUS yeast rescue,TDP-43 yeast inh,Abeta rescue,aSyn rescue,BCR signal inh,uPA surface inh
CCCCOc1ccc(C(=O)NCC2(c3ccccc3)CCOCC2)cc1,?,16µM*,i,2%,4%,4%
Cc1ccc(N(C)C(=O)c2ccc3c(Cl)c4c(nc3c2)CCC4)cc1C,?,25µM*,i,?,4%,-22%
N/C(=N\OC(=O)CCCOc1ccc(Cl)cc1Cl)c1ccccn1,i,14µM*,i,2%,-18%,1%
O=C1C=C(c2ccccc2C(F)(F)F)C[C@@H](c2ccc3c(c2)OCO3)C1,i,18µM*,i,15%,3%,-53%
Cc1nn(CCC(=O)NNC(=S)NCC(C)C)c(C)c1Br,i,-4%,i,-4%,16µM*,.
COc1ccccc1OCCNS(=O)(=O)c1ccc2oc3ccccc3c2c1,i,16µM*,i,?,?,1%
O=C(CSc1ncc(CO)n1Cc1ccccc1)Nc1nc2ccccc2s1,i,4%,i,-2%,.,.
COc1ccc2[nH]c(-c3ccccc3)cc2c1,i,13µM*,i,1%,4%,-6%
CC(=O)Nc1ccc(C23CC4CC(CC(C4)C2)C3)cc1,i,24%,i,-3%,0%,0%
CC(C)NS(=O)(=O)c1ccc(CCC(=O)N2CCCC2)cc1,i,13%,i,8%,2%,2%
O=S(=O)(NCCc1csc(-c2cccnc2)n1)c1ccc(F)cc1,.,14µM*,i,-13%,2%,-9%
CCOC(=O)c1ccc(NC(=O)CSc2nnc(-c3cccs3)n2C)cc1,i,-10%,i,-6%,-2%,-1%
COc1ccc(C=O)cc1COc1ccc(F)cc1F,i,25%,i,-10%,?,7%
Clc1ccc(CSc2ncn(-c3ccccc3)n2)cc1,i,?,i,25%,1%,2%
Cc1cc(NC(=O)c2cccnc2)ccc1Br,i,11µM*,i,-7%,-5%,-2%
COc1cccc(C(=O)N2CCN(c3nc4cc(C)cc(C)c4cc3C#N)CC2)c1,i,35µM*,i,4%,.,.
COc1cccc(-c2nc(Oc3cccc(C)c3C)c3ccccc3n2)c1O,i,5%,i,11%,?,-3%
COc1ccc(C2C(C(=O)NCc3ccco3)c3ccccc3C(=O)N2C)cc1 (stereo unspecified),i,18%,i,4%,1%,-10%
Cc1ccc(OCc2occc2C(=O)O)cc1,i,14µM*,i,5%,.,11%
O=C(O)c1cccc(Oc2ccc([N+](=O)[O-])cc2)c1,i,18µM*,i,19%,-9%,-1%
COc1cc(C=O)ccc1OCc1ccccc1Br,.,11µM*,i,-19%,-2%,-5%
Cc1cccc2sc(N(Cc3cccnc3)C(=O)CCOc3ccccc3)nc12,i,5%,i,.,15%,.

# Screens as filed in PubChem.
